CYP2C19 inhib: blockers of cytochrome P450 2C19 activity – biochemical, luminescence, ADME assay, primary screen. CYP2C19 Supersomes, luciferin-H EGE luminescence, 30 min. inhibition, % at 5 µM. 21% of 96,000 active;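 active = CYP2C19 inhibition above a set limit at 5 µM in the primary screen, cut at about 50% in these data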;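 also: plate controls were negative control wells for no effect and 2.5 mM tranylcypromine positive control for full effect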
Target sequence (P33261 whole entry, looked up): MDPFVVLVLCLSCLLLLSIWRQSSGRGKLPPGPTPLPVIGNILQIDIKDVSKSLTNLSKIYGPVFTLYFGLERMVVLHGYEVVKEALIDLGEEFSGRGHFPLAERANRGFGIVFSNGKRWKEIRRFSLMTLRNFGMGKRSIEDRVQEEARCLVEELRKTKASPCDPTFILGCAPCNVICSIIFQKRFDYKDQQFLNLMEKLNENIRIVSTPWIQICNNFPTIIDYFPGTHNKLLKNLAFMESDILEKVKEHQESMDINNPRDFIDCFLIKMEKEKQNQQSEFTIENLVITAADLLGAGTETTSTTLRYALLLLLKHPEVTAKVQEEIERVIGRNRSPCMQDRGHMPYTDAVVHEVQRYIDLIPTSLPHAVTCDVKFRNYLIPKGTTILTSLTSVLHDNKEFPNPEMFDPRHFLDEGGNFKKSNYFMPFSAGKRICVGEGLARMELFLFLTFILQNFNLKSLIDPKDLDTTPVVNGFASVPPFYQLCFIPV
CYP2C9 activ: human CYP2C9 activators, primary screen, biochemical, luminescence. Cytochrome P450 2C9 (Homo sapiens), P11712. 1.4% of 96,000 active. AID 1024, 2008. recombinant CYP2C9, luciferin-H conversion; active compounds read high; factor 1 = untreated enzyme, 0 = blocked. activation factor at 5 µM;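 active = activation factor of 2 or more for CYP2C9 at a 5 µM dose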;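 also: 0 = sulfaphenazole-blocked wells and 1 = vehicle-only wells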
hDAT+cocaine: changed hDAT dopamine uptake under cocaine IC80, either direction, primary screen, cocaine antagonist project, cell-based, LLC-PK1 hDAT, [14C]-dopamine uptake, MLSMR; Sodium-dependent dopamine transporter (Homo sapiens), Q01959; LLC-PK1 hDAT cells, [14C]-dopamine uptake with cocaine IC80; actives deviate in either direction; B-score at 10 µM; 1.3% of 110,000 active; AID 449768, 2010;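 active = Z score or B-score, a plate-position-corrected score, falls beyond the plate's 99.7% confidence bounds, in either direction; inactive = both scores lie inside the 99.7% bounds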;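 also: scored against the spread of the other compound wells on the same plate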
CYP2C9 inh: blockers of cytochrome P450 2C9 activity – biochemical, luminescence, ADME assay, primary screen; P11712; CYP2C9 Supersomes, luciferin-H conversion; inhibition, % at 5 µM; 20% of 96,000 active;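 active = blocking of liver enzyme CYP2C9 beyond about 50% at 5 µM, limit read from the data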
D1 mod: D1 CRE-luciferase signal change, two-sided – cell-based, HEK293 D1, dopamine EC30, D1 allosteric modulator project, primary screen; D(1A) dopamine receptor (Homo sapiens), P21728; dopamine EC30 potentiation; actives deviate in either direction; B-score at 10 µM; 5.9% of 58,000 active;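 active = luminescence count or its row- and column-corrected plate score outside the 99.7% band of the plate's sample wells, on either side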
CYP2C19 activ: human CYP2C19 activators, primary screen, biochemical, luminescence | recombinant CYP2C19, luciferin-H EGE luminescence; active compounds read high; 0 = fully inhibited enzyme, 1 = untreated enzyme | activation factor at 5 µM | 96,000 tested, under 10 active;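 active = activation factor of at least 2 at 5 µM in the primary screen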;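 also: 0 = wells with 2.5 mM tranylcypromine and 1 = vehicle-only wells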
Numbers without * were called inactive; . = no result given. Compounds with a hit are over-represented: about 28% of the library has one in this group of screens.

SMILES	CYP2C19 inhib	CYP2C9 activ	hDAT+cocaine	CYP2C9 inh	D1 mod	CYP2C19 activ
c1ccc(-c2cnc(CSc3nnc4ccccn34)o2)cc1	70*	0.7	-0.78	31	.	0.3
CCOc1cc(/C=N/O)cc(Br)c1OCc1ccc(Cl)cc1	4	0.9	-0.51	7	.	1
CC(C)C(NS(=O)(=O)c1cccs1)C(=O)N(C)Cc1ccccc1 (stereo unspecified)	96*	0	0.077	96*	.	0
Cc1cc(C(=O)OCC(=O)NC(=O)NC(C)(C)C)c(C)o1	31	0.9	-0.59	6	0.19	0.7
C1CSC2(N1)C1CC3CC2CC(C1)C31NCCS1 (stereo unspecified)	16	0.9	-1.2	5	.	0.8
CCC1=Nc2cc(C(=O)NCCCOC)ccc2Sc2ccccc21	54*	0.6	0.23	40	.	0.5
Cc1ccc(C2CC(c3cccc(Br)c3)Nc3nnnn32)cc1 (stereo unspecified)	51*	0.7	-0.14	35	-1	0.5
C/C(N)=C(/C#N)C(=O)CSc1nnc(NC(C)C)s1	56*	0.7	-1.4	31	-0.15	0.4
CCC1CCCCN1CCNC(=O)CCS(=O)(=O)c1ccc(Br)cc1 (stereo unspecified)	.	.	-0.35	.	.	.
Cc1cc(Nc2ccccc2)n(-c2ccc(Br)cc2)n1	90*	0	-0.19	97*	.	0.1
O=C1CC(Nc2ccccc2)C(=O)N1Cc1ccccc1 (stereo unspecified)	91*	0.8	-0.66	24	.	0.1
CCCc1nc2ccc(NC(=O)NCCC(=O)OCC)cc2c(=O)n1Cc1ccc(Cl)cc1	.	.	-0.09	.	.	.
Cc1cc(C)c2nc(N3CCCN(C(=O)c4cnccn4)CC3)c(C#N)cc2c1	36	0.7	0.76	32	-0.25	0.6
N#Cc1ccccc1CSc1ccccn1	56*	1	0.026	5	-0.0091	0.4
O=C(C1CCN(S(=O)(=O)N2CCC3(CC2)OCCO3)CC1)N1CCc2ccccc2C1	76*	0.6	.	41	2	0.2
O=C(NCc1ccco1)c1cc2nc(-c3ccc4c(c3)OCO4)cc(C(F)(F)F)n2n1	77*	0.2	0.11	83*	-0.79	0.2
O=C(c1ccc(Cl)cc1)c1ccc(CN2C(=O)c3ccccc3C2=O)o1	11	0.5	-0.63	46	.	0.9
O=C(Nc1ccccc1)C1=C[C@H](c2coc3ccccc3c2=O)C[C@H](OCCCCO)O1	.	.	2.1	.	.	.
C=CCC(NCc1ccco1)c1ccc(OC)c(OC)c1 (stereo unspecified)	42	1	-7.5*	1	.	0.6
CCc1ccc(C(C)NC(=O)C2(C)CC2(Br)Br)cc1 (stereo unspecified)	90*	0.3	-0.039	71*	.	0.1
Cc1ccc(S(=O)(=O)C2(C(=O)N3CCN(C4CCCCC4)CC3)CC2)cc1	.	.	-0.92	.	-0.074	.
O=C(c1csc2c1CCCC2)N1CCN(c2cccc(C(F)(F)F)c2)CC1	65*	1.6	-1.1	-61	.	0.3
CCOC(=O)c1ccc2nc(NC(=O)c3ccco3)sc2c1	.	.	0.72	.	-4.8*	.
COC(=O)Cn1cnc2c(C#N)c3n(c2c1=O)CCCCC3	14	0.9	-0.54	12	-0.47	0.9
COc1ccc(NC(=O)C(c2ccc(C)cc2)N(C)C(=O)c2cnccn2)cc1 (stereo unspecified)	52*	0.5	1.7	53*	-0.92	0.5
SMILES	CYP2C19 inhib	CYP2C9 activ	hDAT+cocaine	CYP2C9 inh	D1 mod	CYP2C19 activ
Fc1ccccc1CSc1nnc(-c2cccs2)o1	85*	0.2	0.26	80*	-0.059	0.1
COc1ccc2oc(C)c(C(=O)Cn3ccnc3)c2c1	90*	0.3	-0.17	73*	-0.58	0.1
CN(CC(=O)NCCN1CCN(Cc2ccccc2)CC1)S(=O)(=O)c1cccc2nsnc12	-6	1.1	0.065	-5	-0.14	1.1
Cc1cc(N2CCOCC2)nc(NCc2ccccc2)n1	74*	1	-1.2	-2	.	0.3
N#C/C(C(=O)c1ccccc1)=C1/CCCCCN1	39	1	-0.042	-4	0.048	0.6
COC(=O)c1onc(-c2c(C)cc(C)cc2C)c1C(=O)OC	19	0.9	-0.71	6	.	0.8
CCOc1cc(C2CC(=O)c3c(ccc4ccccc34)N2)ccc1O (stereo unspecified)	24	0.3	-1.6	65*	.	0.8
c1ccc(N2CCN(c3ccccc3)C2c2cccs2)cc1	52*	1.1	-0.0069	-7	-0.071	0.5
N#Cc1c(-c2cccs2)nc(SCC(=O)c2cccs2)[nH]c1=O	34	0	-0.32	98*	.	0.7
COc1cccc(Nc2nc(-c3sc(NC(=O)CC(C)C)nc3C)cs2)c1	84*	0.1	0.27	86*	.	0.2
Clc1cccc(Cl)c1CSc1nnc(-c2sccc2-n2cccc2)o1	10	1.6	0.35	-64	.	0.9
OC(c1ccccc1)c1nc2ccccc2s1 (stereo unspecified)	65*	1.1	-0.4	-11	-0.45	0.3
Cc1cccc(N(C)c2cc(C)nc3nc(C)nn23)c1	.	.	-0.56	.	0.24	.
CCC(C)(C)n1nnnc1CN(Cc1cccs1)Cc1cc2cc(OC)ccc2[nH]c1=O	70*	0.4	0.66	59*	1.5	0.3
COc1ccccc1NS(=O)(=O)c1ccc(OC)c(OC)c1	99*	2.6*	1.2	-159	1.7	0
O=C(Cc1ncc(C(F)(F)F)cc1Cl)N1CCN(c2ccc(F)cc2)CC1	51*	3.5*	-0.017	-248	.	0.5
CCOC(=O)CC(=O)CSc1ncnc2c1cnn2-c1ccccc1	27	0.6	0.45	37	-1.7	0.7
N#CC1=C(N)OC2=C(C(=O)CCC2)C12CCC1(CC2)OCCO1	5	1	0.35	1	0.26	0.9
CCn1c(CNc2nc3ccccc3n2C(C)C)nc2ccccc21	82*	0.2	1.2	82*	.	0.2
Cc1[nH]c(=O)[nH]c(=O)c1S(=O)(=O)NCCOC12CC3CC(CC(C3)C1)C2	-2	1	-2.1	3	0.18	1
CCc1cccc(CC)c1NC(=O)CSc1nc2ccc(N3C(=O)C4C5C=CC(C5)C4C3=O)cc2s1 (stereo unspecified)	35	0.7	1.4	30	.	0.7
CN1C(=O)c2ccccc2Sc2ccc(NC(=O)N3CCCC3)cc21	10	0.7	0.52	27	0.37	0.9
